B1: chr11:18422405:18422406:+_ENSG00000134333_ENST00000379412|hu_hu|motif|central (ssRNA)
RNA: GGGAGUUCUACAGUCCGACGAUCCAGCUUGGAGUUUGCAGUUACAUUAUAGUCUUUGCCAGAGACAAUCUUUGGUGUUCGGAGGAAAAGGCUGCCAUGUUGGAGAUCCAUCAUCUCUCCCUUCAAUUUGUCUUCGAUGACAUCCAACAGAGGAUUGAGCAUCA
B2: chr14:89338683:89338684:+_ENSG00000165533_ENST00000346301|hu_hu|hu_hu_hu_mus_False|58_108 (ssRNA)
RNA: GGGAGUUCUACAGUCCGACGAUCGUGGUUGUUGUUGACCAGGGCCAGCCUGAAGCAUUGGUGGGCCAAGUUUGUAUCUCCUAUUCCCACAGCUAUGUGCCCCAGGUUGUACCAGACAUCAGCUGCCUCUUCUUCAUUUUCAGCCAACAGAGGAUUGAGCAUCA
B3: chr2:198351390:198351391:-_ENSG00000144381_ENST00000345042|hu_hu|hu_hu_hu_mus_False|78_78 (ssRNA)
RNA: GGGAGUUCUACAGUCCGACGAUCUCAUUCCCACCCUCCACAGAAAGGCUGCUUCUGUUCUCAUCUGUGGUGACACAGCGCUACAGUCCUGAUGCUCACAGAACAGUAGAGAUGCCUCAGUGAUUUAAGUUGAAAGCAGGACACCAACAGAGGAUUGAGCAUCA
B4: chr4:34758383:34758384:-_ENSMUSG00000039967_ENSMUST00000047950|mus_mus|FALSE|FALSE (ssRNA)
RNA: GGGAGUUCUACAGUCCGACGAUCUUCAUCAUCUGAACCAUCGUUGUCAUUAAACACUAUGAAAUCUGUUGAAUAAAGACUAUUCUUUUUUAUGGGUCGCUGUUCCUGUUUAGCCACAGUAUUAAUAUUAGUCUUUUGAUUUUCCAACAGAGGAUUGAGCAUCA
B5: chr17:13115065:13115066:+_ENSMUSG00000068039_ENSMUST00000151287|mus_mus|FALSE|FALSE (ssRNA)
RNA: GGGAGUUCUACAGUCCGACGAUCGAUACUUGCUCCAGAAGCUUUUGCAACAUGCUUCAGGUCUCGUUUUAAAACUCUCCUAACAGCCAUGGCACCAGCUUCCACAAAAUACUUGAGAUACAUAUCAUCAAUGCCACCAGUGGUCAACAGAGGAUUGAGCAUCA
B6: chr15:31385891:31385892:-_ENSMUSG00000039100_ENSMUST00000090227|mus_mus|motif|central (ssRNA)
RNA: GGGAGUUCUACAGUCCGACGAUCAUUCACUCCUAAACAGACACCCCUAGGCCUUAGUCACUCAUUUCCAUCUAAGGUUCGGUAGGAUUGUCAUGAUUACAAAAUGAGGCACUCAGACAGAUAGACAGGAAUGGAGACAUACAUCAACAGAGGAUUGAGCAUCA
B7: chr4:17845017:17845018:+_ENSG00000109805_ENST00000514176|hu_mus|hu_hu_hu_mus_False|1_58 (ssRNA)
RNA: GGGAGUUCUACAGUCCGACGAUCGCUCUCUUAACUUGUAUCUUCAUUAAGGAACUCUGCAAGGUUAAGUUUACUUUUUCUAGUGCUAGCUGUUUUGGCUCGUCUGGGUAAUCUCAUCUUCAUUUCUGAUGGUGGUUUGGAACUCAACAGAGGAUUGAGCAUCA
B8: chr6:146524949:146524950:-_ENSMUSG00000040250_ENSMUST00000032427|mus_hu|FALSE|FALSE (ssRNA)
RNA: GGGAGUUCUACAGUCCGACGAUCCUGCCUGCAAGAUUCUGCCAUAUAAGGGCAGUGAUCCACAACAAACACUGUUUUAUGAGAUUCAGAAAAAAUCUUCAUUUUGUUUUAACUUUCGUGCCUGGUCCUGCAGUGAAAACGAACCAACAGAGGAUUGAGCAUCA
B9: chr17:73774127:73774128:-_ENSG00000132475_ENST00000254810|hu_mus|motif|central (ssRNA)
RNA: GGGAGUUCUACAGUCCGACGAUCUGACAAGACUCCCCACCACUUGUGAAUGUAAAACAUUUAAUUUAAAAAUGUUGAACACGGCAAUAUAUAAAAUAGCUAUUAUAAAUGCACAUAGUGUAUUCUAUAGCUGCCAGGUUUACUCAACAGAGGAUUGAGCAUCA
B10: chr9:95013113:95013114:-_ENSG00000196305_ENST00000443024|hu_hu|hu_hu_hu_mus_False|68_108 (ssRNA)
RNA: GGGAGUUCUACAGUCCGACGAUCCUCAGUGAGAAAAGGCGUGUAAGGGGCCAUCAGUCUGCACAGAGAAAGCAGAACACUGAACAGUGUCUCCAGAGCCAUGACACAGUCUUCCACCCCACUCUCACCCUUUAACCUCCUCCUCAACAGAGGAUUGAGCAUCA
B11: chr8:41367971:41367972:+_ENSG00000147533_ENST00000520817|hu_hu|motif|central (ssRNA)
RNA: GGGAGUUCUACAGUCCGACGAUCAAUAUACAGUAUUAUUCCUAUCAAAUUUUUUUCUCAUAAGUUAUAUUUAUAACAAAACGGUAAUUAAAAUAUUUUUUAUACCUGCUUAUUCCAUAUCCAGGGACACAGCGGGAACAUUUACAACAGAGGAUUGAGCAUCA
B12: chr4:4237396:4237397:-_ENSG00000132406_ENST00000382753|hu_hu|motif|central (ssRNA)
RNA: GGGAGUUCUACAGUCCGACGAUCUAAAACUUCACAUUAGGAAAUGCUAAAAACCCAGUAAUGUACAUAAUGAUAAAAUCGGAAGUGAUGAGAAAACAUAAAAUAUUUUCAUUUGGUCCUGUCACCUAACAAAACUAUCAUAAACAACAGAGGAUUGAGCAUCA
B13: chr18:77696836:77696837:-_ENSMUSG00000025427_ENSMUST00000026494|mus_hu|FALSE|FALSE (ssRNA)
RNA: GGGAGUUCUACAGUCCGACGAUCCCUCAGAGGAUACCGGCUGGGUGGGCUGAGGUUGUGGGAGGAGCGAGGGAGGAGGAAAGGCAGGUUCAUGAUGGAGAGGCAGGGUUGUGGUGGGGGCGGGGGGGUGCCAAGUGUAGCAAGCAACAGAGGAUUGAGCAUCA
B14: chr8:35901500:35901501:-_ENSMUSG00000031529_ENSMUST00000033929|mus_mus|FALSE|FALSE (ssRNA)
RNA: GGGAGUUCUACAGUCCGACGAUCUAUAUAACAUGAUCUGUCUUUGUGUGUGGGACAGCCUGUUCCUCCUCCAAUUCCAUAAACAUACUGAUUGCUUUUUGAGGAGUUUUCAGCAAAGUAAAUUCCAGCUCCAAACAUCCCUCCCAACAGAGGAUUGAGCAUCA
B15: chr2:9728443:9728444:-_ENSG00000134308_ENST00000238081|hu_mus|motif|central (ssRNA)
RNA: GGGAGUUCUACAGUCCGACGAUCCUGCAUCUCCUUCUUGCUUAUAUCAAACGCCUCUUGGUAGGCUCCUUGGGAAUUUUCGGUUGUUUGUUUUCGAUCAUCGCCACAAGCUACUUCAGCAAGAUACCGGAAAUAAUCUCCCUUCAACAGAGGAUUGAGCAUCA
B16: 30602309_30602429_1961_3pUTR_ENSG00000107951_ENST00000263063|human|control|control (ssRNA)
RNA: GGGAGUUCUACAGUCCGACGAUCCGCCACACUCCACAGCUGAUGUUUUAAUAAAGUGCCACUGAGUAUCAGACUGAUCAAACUGAAAACAUCCCAGAACUUCAGACCAGGUUAAGGGGGCCAAUGAGAAGAUCAUGAAAAGUGCAACAGAGGAUUGAGCAUCA
B17: chr4:42003652:42003653:+_ENSG00000014824_ENST00000513699|hu_hu|motif|central (ssRNA)
RNA: GGGAGUUCUACAGUCCGACGAUCGGUACCAAUAUAUGGAUGACUACAGGGAACCAUGUUUGAAAAGCUUCCAAAUGUCACGGAAUUCUGCCACUCCUGGCGGUCGCUGGGAUUACAGGCCGCCGCCCUGCAUCGCAGACGGAGCAACAGAGGAUUGAGCAUCA
B18: 22790091_22790211_509_ncRNA_ENSMUSG00000026784_ENSMUST00000139472|mouse|control|control (ssRNA)
RNA: GGGAGUUCUACAGUCCGACGAUCAUGACUGGAGUUUGAUGAAGAAAGAACUGACUACUCAGACACCUGUCUCCCCACCGUGUGUGACACACACUAUAAGUCCCUCAGUAAUGAUGACAAUGUCUUGUAUCCUCUUCAUUUUUACAACAGAGGAUUGAGCAUCA
B19: chr2:202488911:202488912:-_ENSG00000155755_ENST00000286196|hu_mus|hu_hu_hu_mus_False|88_98 (ssRNA)
RNA: GGGAGUUCUACAGUCCGACGAUCAUUGAAACAUUUUCAUAAUAUUGAGAGAUGUUUUCAGCAUUAUGUAACAAAAGCUCAAUUGUAAAUACAUGUAUCUUAUAAAAAUACACUUAAAAACACGAGUGGGGAGCGCAGGCGCCACAACAGAGGAUUGAGCAUCA
B20: chr16:94690476:94690477:+_ENSMUSG00000040785_ENSMUST00000117648|mus_mus|motif|central (ssRNA)
RNA: GGGAGUUCUACAGUCCGACGAUCAGAAAUGUAAUGUAUUCAAGGUUCACAUGUCUGUAUUUGCCACUGCCUACAGGUCACGGAAAAUACCUAGUUUUUGAAUAGUUUCUAAUACAGUUAGCUUGUUUUCAGGCCACAUUACAACAACAGAGGAUUGAGCAUCA
B21: chr13:90237973:90237974:+_ENSMUSG00000012422_ENSMUST00000161568|mus_hu|FALSE|FALSE (ssRNA)
RNA: GGGAGUUCUACAGUCCGACGAUCAAGCACAGGUACAUAUAAGCAGCAAGAUUACAGUCAAUAGACUCUGAAAAUUGAAAAUGGCAGACAUAGCGAGGCCGGCGAUGCCGCAGCCACAUCACCCUUCCGGGGCUCAGGCGGAAGCAACAGAGGAUUGAGCAUCA
B22: chr1:163112212:163112213:-_ENSG00000143248_ENST00000313961|hu_hu|hu_hu_hu_mus_False|1_58 (ssRNA)
RNA: GGGAGUUCUACAGUCCGACGAUCUUUUAUUAUCAGUAAGAGUGAGUUACAUACUAGGCAAAGUAUUGGAUACAAUAUUCUAAAGAUAAACACUAUUGGUCCAGAAUUUAAAACUUUAUGAGCGAAGUGCUGGCACAGGAUUUACAACAGAGGAUUGAGCAUCA

Whole data set: some 24,000 sequences, median “enrichment r” near 0.99, cut for the highest 2% near 3.7. A selection follows.

For this experiment, the target named is T1, UNK ZnF1-3 (human, UniProt Q9C0B0 31-174).
T1 sequence: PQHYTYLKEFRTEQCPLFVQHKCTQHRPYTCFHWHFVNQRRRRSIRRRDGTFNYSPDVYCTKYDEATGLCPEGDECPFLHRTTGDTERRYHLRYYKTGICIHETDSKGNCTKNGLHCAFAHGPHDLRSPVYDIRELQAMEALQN
The experiment in a line: nsRBNS (natural sequence RNA bind-n-seq); RBNS binding buffer (assumed for nsRBNS): 25 mM Tris pH 7.5, 150 mM KCl, 3 mM MgCl2, 0.01% Triton X-100, 500 ug/ml BSA, 20 U/ml SUPERase-In, 4 C; UNK is unkempt and MSI1 is Musashi-1; names of the RNAs are library labels; protein concentration not given here; high values mean tight binding.
B1 yielded a binding signal of 0.638 enrichment R.
Take B2: the binding signal was 0.492 enrichment R.
With B3 the figure was 1.4 enrichment R; with B4, 0.418 enrichment R.
With B5 the figure was 0.985 enrichment R; with B6, 1.25 enrichment R.
With B7 the figure was 0.331 enrichment R; with B8, 1.02 enrichment R.
Molecule B9 displayed a binding signal of 1.13 enrichment R.
B10: the binding signal stood at 1.61 enrichment R.
In turn, B11 showed a binding signal of 1.27 enrichment R.
Regarding B12, the binding signal worked out at 1.05 enrichment R.
With B13 the figure was 3.07 enrichment R; with B14, 1.03 enrichment R.
With B15 the figure was 0.873 enrichment R; with B16, 2.32 enrichment R.
B17 came in with a binding signal of 1.6 enrichment R.
To B18 belongs 0.985 enrichment R.
With B19 the figure was 0.63 enrichment R; with B20, 0.656 enrichment R; with B21, 1.37 enrichment R.
With B22 the figure was 1.29 enrichment R.

The record behind these values is PMC12136788.
